Assay results as given in PubChem BioAssay (NCI).
Compounds without any hit were thinned out: in the full panel of roughly 83,000, 20% have a hit.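 Method: cells in 96-well plates; compound added at one concentration; 48 h incubation; percent growth measured; values under 10 scored active.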 Active and inactive are the calls of the source.

test system: UACC-257 melanoma; assay: NCI-60 one-dose screen, 48 h (100 = growth as untreated, 0 = no growth, -100 = all killed); settings: 10 µM unless noted

| Structure (SMILES) | growth |
| --- | --- |
| [O-]/[N+](=C\c1ccccc1)CC1(O)CCCCC1 | 102% (inactive) |
| CC(=O)O[C@H]1[C@H](CC#CC#CC[C@@H]2C[C@]3(C)[C@H]4CC=C5[C@H]6[C@@H](C)[C@H](C)CC[C@]6(C(=O)NCCCCCCCCN)CC[C@@]5(C)[C@]4(C)CC[C@H]3C(C)(C)[C@H]2OC(C)=O)C[C@]2(C)[C@H]3CC=C4[C@H]5[C@@H](C)[C@H](C)CC[C@]5(C(=O)NCCCCCCCCN)CC[C@@]4(C)[C@]3(C)CC[C@H]2C1(C)C | 106% (inactive) |
| N#Cc1c(N)c(C(=O)c2ccc3c(c2)OCCO3)n2c1CCCC2 | 45.9% (inactive) |
| Cc1c(O)c(=O)n(-c2ccccc2)n1C | 119% (inactive) |
| COc1ccc2[nH]c(O)c(/C=c3/ccc4c(c3)N=C(c3ccc(C(F)(F)F)cc3)N=4)c2c1 | 94.9% (inactive) |
| COc1ccc(/C=C/C(=O)c2ccc(NC(=O)CSc3nnc(-c4ccc(OC)cc4)n3-c3ccccc3)cc2)cc1 | 91.9% (inactive) |
| N=C(N)c1ccc(-c2ccc(-c3cc(Cl)cc(Cl)c3)o2)nc1 | -81.1% (active) |
| CN(C)c1ccc(N2Cc3ccccc3OC3=C2C(=O)c2c(O)ccc(O)c2C3=O)cn1 | -89.9% (active) |
| COc1ccccc1/C=N\NC(=S)Nc1ccc(F)cc1 | 77.2% (inactive) |
| FC(F)(F)C1=NNC(c2ccc3ccccc3c2)=NN1 | 104% (inactive) |
| CCCC(CCC)NCC(O)c1cc(-c2ccc(C(F)(F)F)cc2)nc(C(F)(F)F)c1 (centres undefined) | -76.9% (active) |
| CCOC(=O)c1c(NC(=O)c2ccccc2)sc2c(O)c(CN(CC)CC)ccc12 | 51% (inactive) |
| CCOC(C)(c1ccc(Cl)cc1)C1CCNCC1 (centres undefined) | 78.2% (inactive) |
| O=S(=O)(NCC[C@@H]1C[C@H]1c1ccc2ccccc2c1)c1ccc(C(F)(F)F)cc1 | 100% (inactive) |
| CC(CN1CCN(C)CC1)CN1c2ccccc2Sc2ccc(C(F)(F)F)cc21 (centres undefined) | 30% (inactive) |
| NC(=S)N/N=C(/c1cccs1)C1CC1 | 39.4% (inactive) |
| COc1cc(C2Nc3ccccc3S2)cc(CN2CCOCC2)c1O (centres undefined) | 78.2% (inactive) |
| O=[N+]([O-])c1cccc([I+]c2ccccc2)c1 | 80.1% (inactive) |
| C=CCn1c(SCC(=O)Nc2ccc(/C(C)=N\O)cc2)nnc1-c1cc(-c2ccccc2)nc2ccccc12 | 75.6% (inactive) |
| C=CC[C@]1(O)CC[C@H]2[C@@H]3CCc4cc(O)ccc4[C@H]3CC[C@@]21C | 102% (inactive) |

| Structure (SMILES) | growth |
| --- | --- |
| CC(=O)c1c(O)c(C)c(O)c2c1OC1=CC(=O)/C(=C(/C)N)C(=O)C12C (centres undefined) | 100% (inactive) |
| COc1c(B(O)O)cccc1-c1nc2c(F)cc3n[nH]c(C)c3c2c2c1CCCC2 | 18.8% (inactive) |
| CCCCNCC(O)c1cc(-c2ccc(C(F)(F)F)cc2)nc(-c2ccc(C(F)(F)F)cc2)c1 (centres undefined) | -70.3% (active) |
| Oc1[nH]c2ccc(Cl)cc2c1/C=c1/ccc2c(c1)N=C(c1ccc(F)cc1)N=2 | 70.1% (inactive) |
| COc1ccc(C(=O)c2c(N)nc3n2CCCC3)cc1OC | 100% (inactive) |
| CCOC(=O)Nc1ccc2nc(-c3cscn3)[nH]c2c1 | 66.6% (inactive) |
| CCOC(=O)C(Nc1ccccc1)C(=O)OCC | 112% (inactive) |
| CN1CCN(Cc2ccc(NC(=O)c3cncc(C#Cc4ncc5ccccn45)c3)cc2C(F)(F)F)CC1 | 7.63% (active) |
| COS(=O)(=O)CCN(CCOS(C)(=O)=O)S(C)(=O)=O | 82.6% (inactive) |
| O=C(c1ccccc1)N(CCCCl)C(=O)N(CCCCl)C(=O)c1ccccc1 | 100% (inactive) |
| OC(c1cc2cc(Cl)ccc2c2cc(C(F)(F)F)ccc12)C1CCCCN1 (centres undefined) | -84% (active) |
| CC(C)CC(NC(=O)C(CCCN=C(N)N)NC(=O)OCc1ccccc1)C(=O)NC(CNC(=O)/C=C/c1ccccc1)C(C)C (centres undefined) | 107% (inactive) |
| CCn1c(CN2CCN(Cc3ccccc3)CC2)nc2cc(NC(=O)c3cccs3)ccc21 | -80.1% (active) |
| COc1cc(C)cc2oc3oc(=O)c(-c4csc(-c5cc6ccccc6oc5=O)n4)cc3c(=O)c12 | 115% (inactive) |
| OC(c1cc2c(Cl)cc(Cl)cc2c2cc(C(F)(F)F)ccc12)C1CCCCN1 (centres undefined) | -67.1% (active) |
| N#CC1=C(N)Oc2nc[nH]c(=O)c2C1c1cccs1 (centres undefined) | 98.4% (inactive) |
| Cc1cc(C)cc(Nc2cc(C)nc3nc(C(F)(F)F)nn23)c1 | 30.7% (inactive) |
| Cc1ccc(N2C3c4ccccc4N(S(=O)(=O)c4ccc(C)cc4)C2c2ccccc2N3S(=O)(=O)c2ccc(C)cc2)cc1 | 102% (inactive) |
| CCOC(=O)c1ccc(NC(=O)NC2=NCCS2)cc1 | 80.5% (inactive) |
